Assay results taken from PubChem BioAssay AID463173 (ICCB-Longwood Screening Facility, Harvard Medical School, 2010).
The campaign covered roughly 52,000 compounds. About 1,700 (3.3%) were called active. Rule as the data show it: active = survival mostly below about 52% (no sharp cut-off); inactive = mostly above about 56%. What follows is part of a selection rich in actives, with near analogues and random picks from the rest.

System: Wild type
Experiment: growth inhibition of S. aureus wild type versus tarO mutant, primary screen, teichoic acid synthesis inhibitors, RN4220, OD600 (AID 463173)
Conditions: S. aureus RN4220 wild type/DeltatarO growth, OD600, 18 h, hits give low values, screened at 18.75 µg/mL (by protocol)

`CCOc1ccc(NC(=O)CN(c2ccc(Cl)cc2C)S(=O)(=O)c2ccccc2)cc1` was tested. Which survival did it give?
Its survival is 77% (inactive).

`CCc1ccccc1NC(=O)CSc1nnc(CC)c(CC)n1` was tested. Which survival did it give?
The survival was 74% (inactive).

For `Cc1nc2c(C(=O)NCc3ccccc3)c[nH]n2c(=O)c1Cc1ccccc1Cl`, which survival is on record?
The survival was 22% (inactive).

With `CCn1c(CNC(=O)c2ccc(OC)cc2)nnc1SCC(=O)Nc1ccc(C)cc1` as the compound, how does the survival read?
Its survival is 125% (inactive).

Which survival does the source give for `COc1ccccc1CNC(=O)CSc1ncc2c(n1)-c1cc(Cl)ccc1N(Cc1ccccc1)S2(=O)=O` here?
Its survival is 73% (inactive).

`COc1ccccc1Nc1c2c(nc3ccc(NC(=O)c4cccc(F)c4)cc13)CCCC2` was tested. Which survival did it give?
Its survival is 35% (inactive).

With `COc1cccc(OCc2nnc(SCC(=O)O)o2)c1` as the compound, how does the survival read?
Its survival is 98% (inactive).

How did the survival turn out when `Cc1ccc(C(C)C)c(OCCCn2c(=O)oc3ccc(C)cc32)c1` was run?
The survival was -10% (active).

`CCOC(=O)c1c(NC(=O)c2ccc(OCC)c(Br)c2)sc2c1CCCC2` was tested. Which survival did it give?
The survival was 67% (inactive).

How did the survival turn out when `O=C(Nc1cc(C(F)(F)F)ccc1Cl)c1cc(S(=O)(=O)NCc2ccccc2)ccc1F` was run?
Its survival is 14% (active).

`Cc1ccc(NC(=O)Cn2c(=O)n(Cc3nc(C)no3)c(=O)c3cc4c(cc32)OCO4)cc1` was tested. Which survival did it give?
The survival was 90% (inactive).

For `CC(C(=O)NCC1CCCO1)N(C(=O)c1snc(C(N)=O)c1N)c1cccc(F)c1` (stereo not given), which survival is on record?
The survival was 101% (inactive).

How did the survival turn out when `Cc1ccc(-n2nc(-c3ccccc3)c3cnc4cc5c(cc4c32)OCO5)cc1C` was run?
Its survival is 110% (inactive).

Which survival does the source give for `CCOc1ccc(-c2nc(CSCC(=O)NCc3ccc(C)cc3)c(C)o2)cc1` here?
Its survival is 73% (inactive).

How did the survival turn out when `CCCCNC(=O)CCn1c(=O)c2ccccc2n(Cc2cccc(Cl)c2)c1=O` was run?
Its survival is 94% (inactive).

For `COc1ccc(C(=O)c2cn(CC(=O)Nc3cc(C)ccc3C)c3nc(C)ccc3c2=O)cc1`, which survival is on record?
The survival was 146% (inactive).

How did the survival turn out when `COc1ccc(-c2nc3sc(CCNS(=O)(=O)c4ccccc4)c(C)n3n2)cc1` was run?
Its survival is 57% (inactive).

With `COc1ccc(-c2nc3ccccc3o2)cc1NC(=O)c1cc(Br)ccc1OC` as the compound, how does the survival read?
The survival was 66% (inactive).

Which survival does the source give for `CCn1c(=O)c2cc(C(=O)N3CCN(c4cccc(OC)c4)CC3)sc2c2ccccc21` here?
Its survival is 69% (inactive).

For `CC1CCN(S(=O)(=O)c2ccc3c(ccn3CCC(=O)NCc3ccccc3F)c2)CC1`, which survival is on record?
Its survival is -6% (active).

`COC(=O)c1cc2oc(C)cc2n1Cc1ccc(Br)cc1F` was tested. Which survival did it give?
The survival was 48% (inactive).

Which survival does the source give for `Cn1c(=O)c(=O)n(C)c2cc(N3CCOCC3)c(NS(=O)(=O)c3ccc(F)c(Cl)c3)cc21` here?
The survival was 63% (inactive).

Which survival does the source give for `O=C(Nc1ccccc1C(=O)OCc1cc(=O)n2ccsc2n1)c1ccccc1Cl` here?
Its survival is 75% (inactive).

For `Cc1oc2ncnc(N3CCOCC3)c2c1C(=O)N1CCN(c2cccc(C(F)(F)F)c2)CC1`, which survival is on record?
Its survival is -6% (active).

For `Cc1cccc(-c2nc(CSCC(=O)N3CCN(c4cccc(C)c4C)CC3)c(C)o2)c1`, which survival is on record?
Its survival is 0% (active).

Which survival does the source give for `CN(Cc1ccccc1)C(C(=O)NC1CCCCC1)c1ccc(Cl)cc1` (stereo not given) here?
Its survival is 74% (inactive).

How did the survival turn out when `CCn1c(SCCN2CCCC2)nnc1C1CCCN(C(=O)c2ccc3c(c2)OCO3)C1` (stereo not given) was run?
The survival was 114% (inactive).

How did the survival turn out when `CCc1nn2c(=O)cc(COC(=O)C3CCCCC3)nc2s1` was run?
The survival was 72% (inactive).

With `Cc1cccc(C(=O)Nc2ccccc2-c2nc(-c3ccccc3)no2)c1` as the compound, how does the survival read?
The survival was 86% (inactive).

For `CCOC(=O)Cn1c(=O)oc2cc(S(=O)(=O)N3CCN(c4ccc(C(C)=O)cc4)CC3)ccc21`, which survival is on record?
The survival was 81% (inactive).

How did the survival turn out when `Cc1c(Cl)cccc1NC(=O)Cn1nnc(-c2nc(-c3ccccc3)no2)c1N` was run?
The survival was 55% (inactive).

With `Cc1c(C(=O)OC(C)C)sc(NC(=O)C2c3ccccc3Oc3ccccc32)c1C(=O)OC(C)C` as the compound, how does the survival read?
Its survival is 87% (inactive).

`COc1ccccc1NC(=O)CCn1nc(-c2ccccc2)c2ccccc2c1=O` was tested. Which survival did it give?
The survival was 4% (active).

Which survival does the source give for `CCOC(=O)C1CCC(CN(Cc2cccc(Br)c2)S(=O)(=O)c2ccc(Cl)cc2)CC1` (stereo not given) here?
Its survival is 90% (inactive).

For `Cc1cc2nsnc2c(S(=O)(=O)NCC(=O)O)c1C`, which survival is on record?
Its survival is 99% (inactive).

With `O=C(NCCCN1CCN(c2ccc(F)cc2)CC1)c1cnn(-c2ccc(F)cc2)c1-n1cccc1` as the compound, how does the survival read?
Its survival is 82% (inactive).

How did the survival turn out when `CN(C(=O)Cn1cc(S(=O)(=O)Cc2ccccc2Cl)c2ccccc21)c1ccccc1` was run?
The survival was 146% (inactive).

How did the survival turn out when `CSc1nc(Nc2ccc(F)cc2)cc(-c2ccccc2)n1` was run?
The survival was -2% (active).

`COc1ccccc1NC(=O)CCCc1nnc2n(C)c(=O)c3sccc3n12` was tested. Which survival did it give?
The survival was 97% (inactive).

Which survival does the source give for `CCOc1ccc2nc(N3CCCC(C(=O)Nc4ccc(OC)c(Cl)c4)C3)sc2c1` (stereo not given) here?
The survival was 89% (inactive).

How did the survival turn out when `CC1CCN(C(=O)Cn2cc(SCC(=O)NCc3ccc(F)cc3)c3ccccc32)CC1` was run?
The survival was 89% (inactive).

Which survival does the source give for `COc1ccc(NC(=O)Cn2cnc3ccc(S(=O)(=O)N4CCC(C)CC4)cc3c2=O)cc1Cl` here?
Its survival is 158% (inactive).

For `Cc1cc(OCCCn2c(CCNC(=O)C3CCCCC3)nc3ccccc32)ccc1Cl`, which survival is on record?
Its survival is 0% (active).

`Cc1ccc(NC(=O)CCc2nnc3n(C)c(=O)c4sccc4n23)cc1C` was tested. Which survival did it give?
Its survival is 72% (inactive).

`COc1ccc(S(=O)(=O)c2cn(C)c3ccc(C)cc3c2=O)cc1` was tested. Which survival did it give?
The survival was 82% (inactive).

With `Fc1ccc(N2CCN(c3ncnc4c3nc3n4CCCCC3)CC2)cc1` as the compound, how does the survival read?
The survival was 55% (inactive).

Which survival does the source give for `O=C(CSc1n[nH]c(-c2ccccc2Cl)n1)NCc1ccc(F)cc1` here?
Its survival is -6% (active).

How did the survival turn out when `CCn1cc(C(=O)NCCCOC(C)C)c(=O)c2cc(S(=O)(=O)N3CCOCC3)ccc21` was run?
Its survival is 131% (inactive).

With `CCC(=O)C1=C(c2cccc([N+](=O)[O-])c2)N(C(=O)CC)n2c(nnc2C2CCCCC2)S1` as the compound, how does the survival read?
Its survival is 63% (inactive).

For `COc1cccc(Cn2c(CNS(=O)(=O)c3ccc(F)c(Cl)c3)nc3cccnc32)c1`, which survival is on record?
Its survival is 159% (inactive).

How did the survival turn out when `O=C(NCc1ccccc1F)C(=O)NCC(c1ccco1)S(=O)(=O)c1ccccc1` (stereo not given) was run?
Its survival is -6% (active).

How did the survival turn out when `N#C/C(=C\c1cc(Br)c(O)c(Br)c1)c1nc2ccccc2c(=O)[nH]1` was run?
The survival was 94% (inactive).

For `CCc1ccc(-n2cnc3cc(C(=O)NCc4ccc(C)cc4)ccc32)cc1`, which survival is on record?
The survival was 65% (inactive).

How did the survival turn out when `CCc1c(CN2CCN(c3cccc(C)c3)C(C)C2)csc1C` (stereo not given) was run?
Its survival is 94% (inactive).

How did the survival turn out when `Cc1ccc(C(=O)COC(=O)c2cc(-c3ccc(Cl)cc3)nc3ccccc23)cc1` was run?
The survival was 117% (inactive).

For `CCn1c2ccccc2c2cc(NC(=O)COc3cc(C)ccc3C)ccc21`, which survival is on record?
The survival was 18% (inactive).

`CCOc1ccc(OCC)c(NS(=O)(=O)c2c(C(=O)N3CCC(C)CC3)c(C)n(C)c2C)c1` was tested. Which survival did it give?
Its survival is 0% (active).

For `Cc1cccc2c1N(Cc1ccccc1OCCC(C)C)C(=O)C2=O`, which survival is on record?
Its survival is 25% (active).

`O=C(NCc1ccccc1Cl)c1ccc(CSCc2ccccc2Cl)o1` was tested. Which survival did it give?
The survival was 66% (inactive).

For `CCCN(CCC)CCNC(=O)c1cc(-c2ccc(Br)s2)nc2ccccc12`, which survival is on record?
The survival was 80% (inactive).
